# Measurements published in PubChem BioAssay (Tox21).
# A number with no mark means an inactive call. Calls come from the whole dose curve; as a rule, active = well fitted curve in the direction sought with a large enough effect in the repeat runs; inconclusive = weak or mixed curves; inactive = no such curve, though single readings can be large; an effect the other way counts as inactive or inconclusive. Inconclusive results are not listed.
# Experiment: A CellTox Green Cytotoxicity Assay to monitor cytotoxicity in HEK293 cells - 0 hour (AID 1224869); note: nearly all actives have a fitted effect of over 50% in size
# Details: CellTox Green fluorescence; series mostly up to 76.8 µM; cytotoxicity: at the top concentration
# Procedure, shortened: (§1)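 Cytotoxicity was tracked continuously in HEK293 cells by a DNA-binding dye excluded from viable cells. Compounds were transferred in DMSO 5 h after seeding; fluorescence was recorded at intervals up to 40 h.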
# % is set by controls: 0 for no effect and ±100 for the full control effect.
row,Structure (SMILES),cytotoxicity
1,CCN1CCCC1CN (stereo unspecified),-3.51% [at 35.3 µM]
2,N[C@@H](Cc1ccc(O)cc1)C(=O)O,1.14% [at 6.97 µM]
3,CC(S)C(C)S (stereo unspecified),-8.84%
4,C/C(CC(C)C)=N\O,-4.14%
5,CC(O)CC(C)O (stereo unspecified),3.02%
6,O=C(CN1CCNCC1)NC1CCCCC1,-4.04% [at 35.3 µM]
7,O=C(O)CNC(=O)CNC(=O)CNC(=O)CSC(=O)c1ccccc1,-0.152% [at 35.3 µM]
8,CCC(C)C(C)=O (stereo unspecified),1.33%
9,O=C1CCCCO1,-3.5%
10,Cc1ncc([N+](=O)[O-])n1CC(C)O (stereo unspecified),3.74% [at 35.3 µM]
11,C=CCCCCCCCCC(=O)OCCCC,1.58%
12,O=C[O][Al]([O]C=O)[O]C=O,5.73%
13,CN1C[C@@H]2C[C@H]1CN2c1cc2c(cc1F)c(=O)c(C(=O)O)cn2C1CC1,-0.324% [at 15.8 µM]
14,CC/C(C)=N\O[Si](C)(O/N=C(\C)CC)O/N=C(\C)CC,-0.803%
15,O/N=C/C=N/O,-3.58%
16,CCCCSCCCC,-0.359%
17,CC1(C)[C@H]2CC[C@](C)(C2)[C@H]1O,-1.61%
18,CN1CCOC(c2ccccc2)c2ccccc2C1 (stereo unspecified),0.458% [at 35.3 µM]
19,N#Cc1ccccc1O,-15.9%

row,Structure (SMILES),cytotoxicity
1,CC(Oc1cc(Cl)ccc1Cl)C(=O)O (stereo unspecified),-5.72%
2,C=CCCCC,-4.31%
3,CC(=O)O[C@@H]1CC2CCC1(C)C2(C)C (stereo partly specified),-9.68%
4,CCCCCCCCCCCCCCC(=O)NC(CO)CCCCCCCCCCCCCC (stereo unspecified),8.77%
5,O=C(O)[C@H](O)c1ccccc1,-11.3% [at 35.3 µM]
6,CCC(C)OC(C)CC (stereo unspecified),-0.317%
7,[O-][n+]1cccc(/C(Cl)=N/OC[C@@H](O)CN2CCCCC2)c1,-2.14% [at 35.3 µM]
8,COS(=O)(=O)O,-2.92%
9,CCCSSCCC,1.57%
10,C=C(C)C1CC=C(C)C(=O)C1 (stereo unspecified),-1.35%
11,N#CCC(=O)NN,-2.54% [at 35.3 µM]
12,CCCCOC(=O)[C@H](C)O,2.46%
13,CCCCCCCCCCCCCCCCCC#N,-6.11%
14,CC(C)NC(=O)c1ccc(C=O)cc1,1.8% [at 35.3 µM]
15,O=NN(CCCl)C(=O)NC1CCCCC1,-5.31% [at 35.3 µM]
16,CC(C)Nc1ccccc1,-6.18%
17,C/C=C(\C)C(C)=O,-0.277%
18,COc1c2occc2c(OC)c2c(=O)cc(C)oc12,1.37% [at 35.3 µM]

# Experiment: qHTS RealTime-Glo MT Cell Viability Assay in HepG2 cells - 40 hour (AID 1224870); note: nearly all actives have a fitted effect of over 50% in size
# Details: RealTime-Glo luminescence; series mostly up to 76.8 µM; activity change, negative = cytotoxic: at the top concentration
# Procedure, shortened: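 Real-time viability: cells seeded at 600 per well together with NanoLuc and cell-permeant prosubstrate, compounds added after 5 h incubation. Luminescence tracked at 0, 8, 16, 24, 32 and 40 h of exposure.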
row,Structure (SMILES),"activity change, negative = cytotoxic"
1,CCN1CCCC1CN (stereo unspecified),3.02% [at 35.3 µM]
2,N[C@@H](Cc1ccc(O)cc1)C(=O)O,1.47% [at 6.97 µM]
3,CC(S)C(C)S (stereo unspecified),1.74%
4,C/C(CC(C)C)=N\O,-9.32%
5,CC(O)CC(C)O (stereo unspecified),0.63%
6,O=C(CN1CCNCC1)NC1CCCCC1,-3.54% [at 35.3 µM]
7,O=C(O)CNC(=O)CNC(=O)CNC(=O)CSC(=O)c1ccccc1,2.43% [at 35.3 µM]
8,CCC(C)C(C)=O (stereo unspecified),-0.662%
9,O=C1CCCCO1,0.288%
10,Cc1ncc([N+](=O)[O-])n1CC(C)O (stereo unspecified),0.0373% [at 35.3 µM]
11,C=CCCCCCCCCC(=O)OCCCC,-0.623%
12,O=C[O][Al]([O]C=O)[O]C=O,1.15%
13,CN1C[C@@H]2C[C@H]1CN2c1cc2c(cc1F)c(=O)c(C(=O)O)cn2C1CC1,1.94% [at 15.8 µM]
14,CC/C(C)=N\O[Si](C)(O/N=C(\C)CC)O/N=C(\C)CC,-8.39%
15,O/N=C/C=N/O,0.48%
16,CCCCSCCCC,3.47%
17,CC1(C)[C@H]2CC[C@](C)(C2)[C@H]1O,0.303%
18,CN1CCOC(c2ccccc2)c2ccccc2C1 (stereo unspecified),2.35% [at 35.3 µM]
19,N#Cc1ccccc1O,2.18%

row,Structure (SMILES),"activity change, negative = cytotoxic"
1,CC(Oc1cc(Cl)ccc1Cl)C(=O)O (stereo unspecified),1.94%
2,C=CCCCC,0.242%
3,CC(=O)O[C@@H]1CC2CCC1(C)C2(C)C (stereo partly specified),2.26%
4,CCCCCCCCCCCCCCC(=O)NC(CO)CCCCCCCCCCCCCC (stereo unspecified),9.56%
5,O=C(O)[C@H](O)c1ccccc1,3.29% [at 35.3 µM]
6,CCC(C)OC(C)CC (stereo unspecified),-3.92%
7,[O-][n+]1cccc(/C(Cl)=N/OC[C@@H](O)CN2CCCCC2)c1,0.8% [at 35.3 µM]
8,COS(=O)(=O)O,1.89%
9,CCCSSCCC,0.203%
10,C=C(C)C1CC=C(C)C(=O)C1 (stereo unspecified),-2.03%
11,N#CCC(=O)NN,-0.815% [at 35.3 µM]
12,CCCCOC(=O)[C@H](C)O,-1.34%
13,CCCCCCCCCCCCCCCCCC#N,9.85%
14,CC(C)NC(=O)c1ccc(C=O)cc1,3.81% [at 35.3 µM]
15,O=NN(CCCl)C(=O)NC1CCCCC1,1.13% [at 35.3 µM]
16,CC(C)Nc1ccccc1,0.842%
17,C/C=C(\C)C(C)=O,0.985%
18,COc1c2occc2c(OC)c2c(=O)cc(C)oc12,1.79% [at 35.3 µM]

# Experiment: A CellTox Green Cytotoxicity Assay to monitor cytotoxicity in HEK293 cells - 40 hour (AID 1224871); note: nearly all actives have a fitted effect of over 45% in size
# Details: CellTox Green fluorescence; series mostly up to 76.8 µM; cytotoxicity increase: at the top concentration
# Procedure, shortened: as §1
row,Structure (SMILES),cytotoxicity increase
1,CCN1CCCC1CN (stereo unspecified),-17.6% [at 35.3 µM]
2,N[C@@H](Cc1ccc(O)cc1)C(=O)O,-0.009% [at 6.97 µM]
3,CC(S)C(C)S (stereo unspecified),-18.7%
4,C/C(CC(C)C)=N\O,-7.28%
5,CC(O)CC(C)O (stereo unspecified),18.9%
6,O=C(CN1CCNCC1)NC1CCCCC1,-3.56% [at 35.3 µM]
7,O=C(O)CNC(=O)CNC(=O)CNC(=O)CSC(=O)c1ccccc1,6.25% [at 35.3 µM]
8,CCC(C)C(C)=O (stereo unspecified),3.83%
9,O=C1CCCCO1,-8.82%
10,Cc1ncc([N+](=O)[O-])n1CC(C)O (stereo unspecified),-0.077% [at 35.3 µM]
11,C=CCCCCCCCCC(=O)OCCCC,13%
12,O=C[O][Al]([O]C=O)[O]C=O,-2.41%
13,CN1C[C@@H]2C[C@H]1CN2c1cc2c(cc1F)c(=O)c(C(=O)O)cn2C1CC1,-7.03% [at 15.8 µM]
14,CC/C(C)=N\O[Si](C)(O/N=C(\C)CC)O/N=C(\C)CC,0.092%
15,O/N=C/C=N/O,-3.87%
16,CCCCSCCCC,-6.43%
17,CC1(C)[C@H]2CC[C@](C)(C2)[C@H]1O,-13.8%
18,CN1CCOC(c2ccccc2)c2ccccc2C1 (stereo unspecified),15.6% [at 35.3 µM]
19,N#Cc1ccccc1O,-25.5%

row,Structure (SMILES),cytotoxicity increase
1,CC(Oc1cc(Cl)ccc1Cl)C(=O)O (stereo unspecified),1.07%
2,C=CCCCC,-0.261%
3,CC(=O)O[C@@H]1CC2CCC1(C)C2(C)C (stereo partly specified),-23.7%
4,CCCCCCCCCCCCCCC(=O)NC(CO)CCCCCCCCCCCCCC (stereo unspecified),2.39%
5,O=C(O)[C@H](O)c1ccccc1,-37.4% [at 35.3 µM]
6,CCC(C)OC(C)CC (stereo unspecified),-0.157%
7,[O-][n+]1cccc(/C(Cl)=N/OC[C@@H](O)CN2CCCCC2)c1,10.1% [at 35.3 µM]
8,COS(=O)(=O)O,0.429%
9,CCCSSCCC,-1.18%
10,C=C(C)C1CC=C(C)C(=O)C1 (stereo unspecified),-8%
11,N#CCC(=O)NN,-0.389% [at 35.3 µM]
12,CCCCOC(=O)[C@H](C)O,-8.56%
13,CCCCCCCCCCCCCCCCCC#N,-11.7%
14,CC(C)NC(=O)c1ccc(C=O)cc1,-13.3% [at 35.3 µM]
15,O=NN(CCCl)C(=O)NC1CCCCC1,-9.25% [at 35.3 µM]
16,CC(C)Nc1ccccc1,-1.47%
17,C/C=C(\C)C(C)=O,0.679%
18,COc1c2occc2c(OC)c2c(=O)cc(C)oc12,5.66% [at 35.3 µM]
